Out of some 5,500 compounds screened, about 2,000 (36%) were called active. Roughly 18% stayed inconclusive and do not appear here. No stated cut-off is given here; in the data, active means normalized growth mostly below about 0.91 (no sharp cut-off); inconclusive means no clear call, values can overlap the other calls; inactive means mostly above about 0.92. This is one part of the list.
Experiment: chemical genetic growth profiling, strain panel (AID 1159580);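 further: tested at 20 µM; growth read once vehicle control cultures reached saturation at 30 °C; 1 = growth at the plate median or of vehicle wells; lower values mean less growth of the strain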
Settings: S. cerevisiae deletion strains, growth OD

Measured: normalized growth

O=C1CC(c2ccc(O)c(O)c2)Oc2cc(O)cc(O)c21 (stereo unspecified)
inactive: locus YAL021C, strain ccr4, active compounds read low 0.989 | locus YAL026C, strain drs2, active compounds read low 1 | locus YAL030W, strain snc1, active compounds read low 0.994 | locus YBL061C, strain skt5, active compounds read low 0.984 | locus YBR009C, strain hhf1, active compounds read low 1.01 | locus YBR023C, strain chs3, active compounds read low 0.987 | locus YBR171W, strain sec66, active compounds read low 0.993 | locus YBR231C, strain swc5, active compounds read low 0.958 | locus YBR279W, strain paf1, active compounds read low 1.01 | locus YCL011C, strain gbp2, active compounds read low 1 | locus YCL016C, strain dcc1, active compounds read low 1.01 | locus YCL061C, strain MRC1, active compounds read low 0.989 | locus YCL069W, strain vba3, active compounds read low 1.01 | locus YCR088W, strain abp1, active compounds read low 0.999 | locus YDL005C, strain med2, active compounds read low 0.977 | locus YDL040C, strain nat1, active compounds read low 1.01 | locus YDR001C, strain nth1, active compounds read low 1.01 | locus YDR069C, strain doa4, active compounds read low 0.958 | locus YDR137W, strain rgp1, active compounds read low 0.995 | locus YDR159W, strain sac3, active compounds read low 0.995 | locus YDR195W, strain ref2 0.983 | locus YDR297W, strain sur2, active compounds read low 1.01 | locus YDR334W, strain swr1, active compounds read low 1.01 | locus YDR335W, strain msn5, active compounds read low 0.994 | locus YDR392W, strain spt3, active compounds read low 0.967 | locus YEL003W, strain gim4, active compounds read low 0.994 | locus YEL037C, strain rad23, active compounds read low 0.986 | locus YEL061C, strain CIN8 (second series), active compounds read low 1.01 | locus YER015W, strain faa2, active compounds read low 0.996 | locus YER016W, strain bim1, active compounds read low 0.992 | locus YER111C, strain swi4, active compounds read low 0.99 | locus YER155C, strain BEM2 (second series), active compounds read low 0.984 | locus YFR010W, strain ubp6, active compounds read low 0.97 | locus YGL167C, strain pmr1, active compounds read low 0.991 | locus YGL173C, strain kem1, active compounds read low 0.987 | locus YGL227W, strain vid30, active compounds read low 1 | locus YGL240W, strain doc1, active compounds read low 1.02 | locus YGL253W, strain hxk2, active compounds read low 1.01 | locus YHR013C, strain ard1, active compounds read low 0.974 | locus YHR027C, strain rpn1, active compounds read low 1.01 | locus YHR142W, strain chs7, active compounds read low 0.969 | locus YJL092W, strain hpr5, active compounds read low 1 | locus YJL095W, strain BCK1 (second series), active compounds read low 1 | locus YJL115W, strain asf1, active compounds read low 1 | locus YJL129C, strain trk1, active compounds read low 0.999 | locus YJL154C, strain vps35, active compounds read low 1.02 | locus YJL164C, strain tpk1, active compounds read low 0.973 | locus YJL166W, strain qcr8, active compounds read low 1.01 | locus YKL160W, strain elf1, active compounds read low 0.975 | locus YKR026C, strain gcn3, active compounds read low 1.02 | locus YKR091W, strain srl3, active compounds read low 0.994 | locus YLL001W, strain dnm1, active compounds read low 0.992 | locus YLL026W, active compounds read low 1 | locus YLL041C, strain sdh2, active compounds read low 0.997 | locus YLR027C, strain aat2, active compounds read low 1.01 | locus YLR221C, strain rsa3, active compounds read low 0.998 | locus YLR258W, strain gsy2, active compounds read low 0.992 | locus YLR262C, strain YPT6 (second series), active compounds read low 1.01 | locus YLR320W, strain mms22, active compounds read low 0.98 | locus YLR342W, strain FKS1, active compounds read low 0.993 | locus YLR357W, strain rsc2, active compounds read low 0.966 | locus YLR370C, strain arc18, active compounds read low 1.01 | locus YLR384C, strain iki3, active compounds read low 1.01 | locus YML120C, strain ndi1, active compounds read low 1 | locus YMR058W, strain fet3, active compounds read low 0.969 | locus YMR125W, strain sto1, active compounds read low 0.995 | locus YMR129W, active compounds read low 1 | locus YMR205C, strain PFK2, active compounds read low 1 | locus YMR231W, strain pep5, active compounds read low 0.996 | locus YNL071W, strain lat1, active compounds read low 0.998 | locus YNL209W, strain ssb2, active compounds read low 1 | locus YNL248C, strain rpa49, active compounds read low 0.989 | locus YNL322C, strain KRE1 (second series), active compounds read low 0.997 | locus YNR049C, strain mso1, active compounds read low 1 | locus YOR001W, strain rrp6, active compounds read low 0.997 | locus YOR070C, strain gyp1, active compounds read low 0.992 | locus YOR080W, strain dia2, active compounds read low 0.984 | locus YOR083W, strain WHI5, active compounds read low 0.951 | locus YOR106W, strain vam3, active compounds read low 0.984 | locus YOR265W, strain rbl2, active compounds read low 1 | locus YOR270C, strain vph1, active compounds read low 1.08 | locus YOR290C, strain snf2, active compounds read low 0.995 | locus YPL051W, strain arl3, active compounds read low 0.975 | locus YPL078C, strain atp4, active compounds read low 0.991 | locus YPL106C, strain sse1, active compounds read low 0.993 | locus YPL240C, strain hsp82, active compounds read low 1.01

— PubChem BioAssay AID1159580 (chemical genetic matrix, 2015)
